# Measurements: PubChem BioAssay (Tox21)
# Values joined by “and” are separate entries in the source; they are usually repeats but may differ in a detail not shown here. Equal values may be shown once. Values without a mark were called inactive. Records with an inconclusive call do not appear. A call without a number means that no potency is given here. Active and inactive are the calls of the source. Unless noted, the call rests on the fitted dose curve; in most records, active means well fitted curve in the direction sought with a large enough effect in the repeat runs; inconclusive means weak or mixed curves; inactive means no such curve, though single readings can be large; an effect the other way counts as inactive or inconclusive.
# How the values were obtained:
# [1] = Caspase-3/7 induction in HepG2 cells by small molecules, qHTS assay (AID 1346978); further: nearly all actives have a fitted effect of over 15% in size; further: potency means the concentration at half of the fitted maximal effect
# Method in brief: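 Caspase-3/7 induction was measured by Caspase-Glo 3/7 luminescence (30 min, room temperature) after a 17 hr compound exposure of wild-type HepG2 cells seeded at 2,000 per well and pre-incubated 5 hr.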
# [2] = Caspase-3/7 induction in CHO-K1 cells by small molecules, qHTS cell viability counter screen (AID 1346979); further: nearly all actives have a fitted effect of over 35% in size; further: potency means the concentration at half of the fitted maximal effect
# Method in brief: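 To flag cytotoxic compounds, treated CHO-K1 wild-type cells were given CellTiter-Fluor at 16hr and read fluorescently after 1hr at 37C; the caspase-3/7 luminescence was measured in these same wells.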
# [3] = Caspase-3/7 induction in CHO-K1 cells by small molecules, qHTS assay (AID 1346980); further: nearly all actives have a fitted effect of over 15% in size
# Method in brief: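 Luminescent Caspase-Glo 3/7 read (30min, room temperature) quantified apoptosis induction. Cells were wild-type CHO-K1, treated with compound for 17hr at 37 C and 5% CO2.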
# [4] = Caspase-3/7 induction in HepG2 cells by small molecules, qHTS cell viability counter screen (AID 1346981); further: nearly all actives have a fitted effect of over 30% in size; further: potency means the concentration at half of the fitted maximal effect
# Method in brief: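 Multiplexed with the caspase-3/7 assay: HepG2 cells, 16 hr compound treatment, CellTiter-Fluor viability detection by fluorescence.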
# [5] = biological target: Nuclear receptor subfamily 1 group I member 2 (Homo sapiens) (UniProt O75469); assay: Human pregnane X receptor (PXR) small molecule agonists, qHTS assay (AID 1346982); further: nearly all actives have a fitted effect of over 35% in size; further: potency means the concentration at half of the fitted maximal effect
# Chain of Nuclear receptor subfamily 1 group I member 2 (Homo sapiens) (O75469 whole entry, looked up): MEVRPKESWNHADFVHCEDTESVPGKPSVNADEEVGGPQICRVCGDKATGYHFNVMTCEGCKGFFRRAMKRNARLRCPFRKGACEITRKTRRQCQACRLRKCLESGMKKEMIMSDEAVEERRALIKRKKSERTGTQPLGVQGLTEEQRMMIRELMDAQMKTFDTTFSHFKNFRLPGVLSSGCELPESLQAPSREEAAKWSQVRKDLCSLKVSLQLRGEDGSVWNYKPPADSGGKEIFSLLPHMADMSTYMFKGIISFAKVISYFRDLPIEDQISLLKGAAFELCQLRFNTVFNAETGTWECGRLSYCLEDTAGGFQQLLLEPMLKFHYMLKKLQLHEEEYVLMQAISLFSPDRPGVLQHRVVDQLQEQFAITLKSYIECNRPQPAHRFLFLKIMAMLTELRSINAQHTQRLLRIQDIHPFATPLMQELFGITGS
# Method in brief: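 We seeded PXR-Luc HepG2 cells in assay medium containing 5% charcoal-stripped FBS, added compounds 5 hr later, incubated 24 hr, and read luminescence with ONE-Glo reagent.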
# [6] = biological target: Acetylcholinesterase (Homo sapiens) (UniProt P22303); assay: Acetylcholinesterase (AChE) small molecule antagonists: colormetric cell-based qHTS assay (AID 1347395; calls by dose curve; further: nearly all actives have a fitted effect of over 30% in size; further: potency means the concentration at half of the fitted maximal effect)
# Chain of Acetylcholinesterase (Homo sapiens) (P22303 whole entry, looked up): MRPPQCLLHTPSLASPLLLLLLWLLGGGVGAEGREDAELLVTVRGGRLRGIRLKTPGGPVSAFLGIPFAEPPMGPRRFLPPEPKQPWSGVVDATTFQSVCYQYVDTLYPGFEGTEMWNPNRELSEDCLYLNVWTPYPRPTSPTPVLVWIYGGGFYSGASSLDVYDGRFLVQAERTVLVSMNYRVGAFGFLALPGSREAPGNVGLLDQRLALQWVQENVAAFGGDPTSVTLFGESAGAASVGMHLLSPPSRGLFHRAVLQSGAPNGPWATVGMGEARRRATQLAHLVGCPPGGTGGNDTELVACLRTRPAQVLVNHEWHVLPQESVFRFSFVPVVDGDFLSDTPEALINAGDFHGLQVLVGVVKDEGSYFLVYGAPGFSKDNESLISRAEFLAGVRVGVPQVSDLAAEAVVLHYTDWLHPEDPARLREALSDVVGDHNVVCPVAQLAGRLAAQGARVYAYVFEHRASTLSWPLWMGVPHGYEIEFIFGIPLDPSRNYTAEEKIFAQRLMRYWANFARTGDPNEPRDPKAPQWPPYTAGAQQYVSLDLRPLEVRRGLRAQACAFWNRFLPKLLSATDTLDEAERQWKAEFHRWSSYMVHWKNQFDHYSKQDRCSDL
# Method in brief: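 Neuroblastoma line SH-SY5Y supplied the enzyme; cells were preincubated with compound for 30 min at 37 C and 5% CO2. Acetylthiocholine with DTNB was then added for 90 min at 37 C, and thiocholine was measured by colour.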
# [7] = biological target: Acetylcholinesterase (Homo sapiens) (UniProt P22303); assay: Acetylcholinesterase (AChE) small molecule antagonists: enzyme-based qHTS assay (AID 1347397; calls by dose curve; further: nearly all actives have a fitted effect of over 55% in size); conditions: Potency: AChE enzyme activity inhibition
# Method in brief: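 Absorbance-based detection of thiocholine with DTNB served as the read-out. Recombinant human AChE was exposed to compound for 30 min at RT before a 10 min RT incubation with acetylthiocholine.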
# [8] = biological target: Nuclear receptor subfamily 1 group I member 2 (Rattus norvegicus) (UniProt Q9R1A7); assay: Rat pregnane X receptor (rPXR) activation by small molecules, qHTS assay (AID 1346983); conditions: rPXR luciferase reporter cells, One-Glo luminescence, 24 h; max activation: hits give high values; further: nearly all actives have a fitted effect of over 20% in size
# Chain of Nuclear receptor subfamily 1 group I member 2 (Rattus norvegicus) (Q9R1A7 whole entry, looked up): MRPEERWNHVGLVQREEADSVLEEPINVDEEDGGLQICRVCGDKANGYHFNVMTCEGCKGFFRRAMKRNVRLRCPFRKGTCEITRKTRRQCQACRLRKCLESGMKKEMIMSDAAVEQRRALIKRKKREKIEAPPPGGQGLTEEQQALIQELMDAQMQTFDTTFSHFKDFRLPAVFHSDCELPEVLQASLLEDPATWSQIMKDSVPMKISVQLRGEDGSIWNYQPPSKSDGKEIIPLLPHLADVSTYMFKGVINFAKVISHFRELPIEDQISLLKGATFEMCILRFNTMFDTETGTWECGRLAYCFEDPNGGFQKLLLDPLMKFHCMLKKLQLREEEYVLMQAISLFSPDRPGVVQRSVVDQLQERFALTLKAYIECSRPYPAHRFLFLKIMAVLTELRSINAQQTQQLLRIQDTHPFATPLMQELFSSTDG
# Method in brief: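 Luminescent readout (One-Glo luciferase, 30 min room temperature) followed 24 hr compound treatment at 37 C of rPXR cells plated 2,000 per well and preincubated 5hr; qHTS format with compounds delivered in DMSO.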
# [9] = biological target: Nuclear receptor subfamily 1 group I member 2 (Homo sapiens) (UniProt O75469); assay: CYP3A4 induction through human pregnane X receptor (PXR) by small molecules, qHTS assay (AID 1346984); further: nearly all actives have a fitted effect of over 40% in size
# Method in brief: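 qHTS, concentration-response format: HepG2 DPX-2 line, PXR/CYP3A4-luc. Exposure 24 h, 37C. Substrate Luciferin-IPA 3uM final, 3 h. Detection One-Glo, 30 min RT.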
# [10] = biological target: Nuclear receptor subfamily 1 group I member 2 (Homo sapiens) (UniProt O75469); assay: Human pregnane X receptor (PXR) activation by small molecules, qHTS assay (AID 1346985); further: nearly all actives have a fitted effect of over 40% in size
# Method in brief: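 DPX-2 cells (HepG2 co-transfected with a PXR response element and a CYP3A4-promoter luciferase construct) were seeded at 2,000 per well, rested 5 hr at 37C, then exposed to DMSO-dissolved compounds for 24 hr. Activation was read as luciferase luminescence.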
SMILES,Potency [1],Potency [2],Potency [3],Potency [4],Potency [5],Potency [6],Potency [7],max activation [8] [%],Potency [9],Potency [10]
CC(C)C1CCC(Cc2ccc(Cl)cc2)C1(O)Cn1cncn1 (centres undefined),67.9 µM (active),30.3 µM (active),inactive,60.5 µM (active),21.5 µM (active),inactive,inactive,–,–,–
O=[N+]([O-])O.O=[N+]([O-])O.[Cd],inactive,1.72 µM (active),inactive,–,–,–,–,–,–,–
CC(C)OS(C)(=O)=O,inactive,inactive,inactive,inactive,inactive,inactive,inactive,–,–,–
CSCCCN=C=S,inactive,inactive,inactive,inactive,inactive,inactive,inactive,–,–,–
CC1(C)[C@H](C(=O)O[C@H](C#N)c2cccc(Oc3ccccc3)c2)[C@@H]1/C=C(\Cl)C(F)(F)F,inactive,inactive,inactive,inactive,3.57 µM (active) and 2.43 µM (active),inactive,inactive,–,–,–
COc1ccc(OC)c(C=O)c1,inactive,inactive,inactive,inactive,inactive,inactive,inactive,–,–,–
Clc1ccc(C(Cl)(Cl)Cl)c(Cl)c1,inactive,inactive,inactive,inactive,inactive,inactive,inactive,–,–,–
[Hg+2].[I-].[I-],inactive,21.7 µM (active),inactive,61.1 µM (active),2.43 µM (active),inactive,–,–,–,–
CC(=O)c1cc(C(C)(C)C)cc2c1CCC2(C)C,inactive,inactive,inactive,inactive,inactive,inactive,inactive,–,–,–
N#CCCO,inactive,inactive,inactive,inactive,inactive,inactive,inactive,–,–,–
CC[C@H](C)[C@H]1O[C@]2(C=C[C@@H]1C)C[C@@H]1C[C@@H](C/C=C(\C)[C@@H](O[C@H]3C[C@H](OC)[C@@H](O[C@H]4C[C@H](OC)[C@@H](O)[C@H](C)O4)[C@H](C)O3)[C@@H](C)/C=C/C=C3\CO[C@@H]4[C@H](O)C(C)=C[C@@H](C(=O)O1)[C@]34O)O2,32.2 µM (active),14.4 µM (active),inactive,25.6 µM (active),inactive,inactive,inactive,-15.3,inactive,inactive
COc1ccc(N)cc1N,inactive,22.4 µM (active) and 29.4 µM (active),inactive,56.2 µM (active),11.2 µM (active) and 33 µM (active),inactive,inactive,–,–,–
CC(C)CBr,inactive,inactive,inactive,inactive,inactive,inactive,inactive,–,–,–
CCc1nn(C)c(C(=O)NCc2ccc(C(C)(C)C)cc2)c1Cl,inactive,0.243 µM (active),inactive,34.4 µM (active),27.3 µM (active),inactive,inactive,–,–,–
CCCCCCCCCCCCCCC(Br)C(=O)O (centres undefined),inactive,inactive,inactive,inactive,inactive,inactive,inactive,–,–,–
Cc1cc(N=Nc2ccccc2C)ccc1N,1.37 µM (active) and 969 nM (active),30.6 µM (active) and 61.1 µM (active),inactive,3.86 µM (active) and 686 nM (active),24.3 µM (active) and 30.6 µM (active),inactive,inactive,–,–,–
CCSC(C)CC1CC(=O)C(/C(CC)=N/OC/C=C/Cl)=C(O)C1 (centres undefined),inactive,inactive,inactive,inactive,inactive,30.9 µM (active),inactive,–,–,–
Cn1[nH]nnc1=S,inactive,inactive,inactive,inactive,inactive,inactive,inactive,–,–,–
N#CCc1ccc(Cl)cc1,inactive,inactive,inactive,inactive,inactive,inactive,inactive,–,–,–
C=CC(=O)N(C)C,inactive,inactive,inactive,inactive,inactive,inactive,inactive,–,–,–
CC(C)(C)OO,inactive,inactive,inactive,inactive,inactive,inactive,inactive,–,–,–
CCCCCCCCCCCCBr,inactive,inactive,inactive,inactive,inactive,inactive,inactive,–,–,–
ClCc1ccc(Cl)cc1Cl,inactive,inactive,inactive,inactive,inactive,inactive,inactive,–,–,–
